# From PubChem BioAssay AID1159580 (chemical genetic matrix, 2015)
# Several values for one entry are separate records, joined by “and”; a condition that tells them apart may be missing. Equal entries are not always repeated. The whole screen tested about 5,500 compounds, of which about 2,000 (36%) were called active. Roughly 18% stayed inconclusive and do not appear here. No stated cut-off is given here; in the data, active means normalized growth mostly below about 0.91 (no sharp cut-off); inconclusive means no clear call, values can overlap the other calls; inactive means mostly above about 0.92. The list shows a part of the results.
# Experiment: chemical genetic growth profiling, strain panel (AID 1159580);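 further: tested at 20 µM; growth read once vehicle control cultures reached saturation at 30 °C; 1 = growth at the plate median or of vehicle wells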
# Conditions: S. cerevisiae deletion strains, growth OD
compound,measurement,setting,value
Cc1c(OCC(F)(F)F)ccnc1CS(=O)c1nc2ccccc2[nH]1 (stereo not given),normalized growth,"locus YAL013W, strain DEP1, stronger effect = lower value",0.992 (inactive)
same,normalized growth,"locus YAL021C, strain ccr4, stronger effect = lower value",1.01 (inactive)
same,normalized growth,"locus YAL026C, strain drs2, stronger effect = lower value",1.02 (inactive)
same,normalized growth,"locus YAL030W, strain snc1, stronger effect = lower value",1.03 (inactive)
same,normalized growth,"locus YAL040C, strain CLN3, stronger effect = lower value",0.959 (inactive)
same,normalized growth,"locus YBL061C, strain skt5, stronger effect = lower value",1.02 (inactive)
same,normalized growth,"locus YBR009C, strain hhf1, stronger effect = lower value",1.02 (inactive)
same,normalized growth,"locus YBR021W, strain FUR4, stronger effect = lower value",0.948 (inactive)
same,normalized growth,"locus YBR023C, strain chs3, stronger effect = lower value",1.02 (inactive)
same,normalized growth,"locus YBR171W, strain sec66, stronger effect = lower value",1.02 (inactive)
same,normalized growth,"locus YBR229C, strain ROT2, stronger effect = lower value",0.982 (inactive)
same,normalized growth,"locus YBR231C, strain swc5, stronger effect = lower value",1.05 (inactive)
same,normalized growth,"locus YBR279W, strain paf1, stronger effect = lower value",1 (inactive)
same,normalized growth,"locus YCL011C, strain gbp2, stronger effect = lower value",1.01 (inactive)
same,normalized growth,"locus YCL016C, strain dcc1, stronger effect = lower value",1.01 (inactive)
same,normalized growth,"locus YCL029C, strain bik1, stronger effect = lower value",0.971 (inactive)
same,normalized growth,"locus YCL061C, strain MRC1 (second series), stronger effect = lower value",0.997 (inactive)
same,normalized growth,"locus YCL061C, strain MRC1, stronger effect = lower value",1.02 (inactive)
same,normalized growth,"locus YCL069W, strain vba3, stronger effect = lower value",1 (inactive)
same,normalized growth,"locus YCR088W, strain abp1, stronger effect = lower value",1.01 (inactive)
same,normalized growth,"locus YDL005C, strain med2, stronger effect = lower value",1.02 (inactive)
same,normalized growth,"locus YDL035C, strain GPR1, stronger effect = lower value",0.997 (inactive)
same,normalized growth,"locus YDL040C, strain nat1, stronger effect = lower value",1.03 (inactive)
same,normalized growth,"locus YDL074C, strain BRE1, stronger effect = lower value",0.937 (inactive)
same,normalized growth,"locus YDL101C, strain DUN1, stronger effect = lower value",0.959 (inactive)
same,normalized growth,"locus YDL134C, strain PPH21, stronger effect = lower value",0.997 (inactive)
same,normalized growth,"locus YDL185W, strain tfp1, stronger effect = lower value",0.98 (inactive)
same,normalized growth,"locus YDL192W, strain arf1, stronger effect = lower value",0.977 (inactive)
same,normalized growth,"locus YDR001C, strain nth1, stronger effect = lower value",1.01 (inactive)
same,normalized growth,"locus YDR069C, strain doa4, stronger effect = lower value",1.01 (inactive)
same,normalized growth,"locus YDR101C, strain arx1, stronger effect = lower value",0.985 (inactive)
same,normalized growth,"locus YDR137W, strain rgp1, stronger effect = lower value",1.01 (inactive)
same,normalized growth,"locus YDR150W, strain NUM1, stronger effect = lower value",0.996 (inactive)
same,normalized growth,"locus YDR159W, strain sac3, stronger effect = lower value",1.02 (inactive)
same,normalized growth,"locus YDR162C, strain NBP2, stronger effect = lower value",0.976 (inactive)
same,normalized growth,"locus YDR195W, strain ref2",1.02 (inactive)
same,normalized growth,"locus YDR297W, strain sur2, stronger effect = lower value",1.02 (inactive)
same,normalized growth,"locus YDR318W, strain mcm21, stronger effect = lower value",0.959 (inactive)
same,normalized growth,"locus YDR334W, strain swr1, stronger effect = lower value",1.01 (inactive)
same,normalized growth,"locus YDR335W, strain msn5, stronger effect = lower value",1.01 (inactive)
same,normalized growth,"locus YDR363W, strain ESC2, stronger effect = lower value",0.933 (inactive)
same,normalized growth,"locus YDR388W, stronger effect = lower value",0.987 (inactive)
same,normalized growth,"locus YDR392W, strain spt3, stronger effect = lower value",1.03 (inactive)
same,normalized growth,"locus YDR502C, strain sam2, stronger effect = lower value",0.94 (inactive)
same,normalized growth,"locus YEL003W, strain gim4, stronger effect = lower value",1.03 (inactive)
same,normalized growth,"locus YEL037C, strain rad23, stronger effect = lower value",1.01 (inactive)
same,normalized growth,"locus YEL061C, strain CIN8 (second series), stronger effect = lower value",1.03 (inactive)
same,normalized growth,"locus YEL061C, strain CIN8, stronger effect = lower value",0.999 (inactive)
same,normalized growth,"locus YER002W, strain NOP16, stronger effect = lower value",1.02 (inactive)
same,normalized growth,"locus YER015W, strain faa2, stronger effect = lower value",1.02 (inactive)
same,normalized growth,"locus YER016W, strain bim1, stronger effect = lower value",1.03 (inactive)
same,normalized growth,"locus YER110C, stronger effect = lower value",0.969 (inactive)
same,normalized growth,"locus YER111C, strain swi4, stronger effect = lower value",1.01 (inactive)
same,normalized growth,"locus YER155C, strain BEM2 (second series), stronger effect = lower value",1.01 (inactive)
same,normalized growth,"locus YER155C, strain BEM2, stronger effect = lower value",0.988 (inactive)
same,normalized growth,"locus YER167W, strain BCK2, stronger effect = lower value",0.987 (inactive)
same,normalized growth,"locus YFR010W, strain ubp6, stronger effect = lower value",1.02 (inactive)
same,normalized growth,"locus YGL078C, strain dbp3, stronger effect = lower value",0.898 (active)
same,normalized growth,"locus YGL086W, strain mad1, stronger effect = lower value",0.987 (inactive)
same,normalized growth,"locus YGL167C, strain pmr1, stronger effect = lower value",1.03 (inactive)
same,normalized growth,"locus YGL173C, strain kem1, stronger effect = lower value",1.04 (inactive)
same,normalized growth,"locus YGL227W, strain vid30, stronger effect = lower value",1.02 (inactive)
same,normalized growth,"locus YGL240W, strain doc1, stronger effect = lower value",1.02 (inactive)
same,normalized growth,"locus YGL248W, strain PDE1, stronger effect = lower value",0.988 (inactive)
same,normalized growth,"locus YGL253W, strain hxk2, stronger effect = lower value",1.01 (inactive)
same,normalized growth,"locus YGR078C, strain PAC10, stronger effect = lower value",0.945 (inactive)
same,normalized growth,"locus YGR135W, strain pre9, stronger effect = lower value",0.944 (inactive)
same,normalized growth,"locus YGR229C, strain SMI1, stronger effect = lower value",0.951 (inactive)
same,normalized growth,"locus YGR252W, strain gcn5, stronger effect = lower value",0.943 (inactive)
same,normalized growth,"locus YHR013C, strain ard1, stronger effect = lower value",0.999 (inactive)
same,normalized growth,"locus YHR027C, strain rpn1, stronger effect = lower value",1.01 (inactive)
same,normalized growth,"locus YHR030C, strain SLT2, stronger effect = lower value",0.996 (inactive) and 0.482 (active)
same,normalized growth,"locus YHR079C, strain IRE1 (second series), stronger effect = lower value",0.976 (inactive)
same,normalized growth,"locus YHR079C, strain IRE1, stronger effect = lower value",0.632 (active)
same,normalized growth,"locus YHR094C, strain hxt1, stronger effect = lower value",0.994 (inactive)
same,normalized growth,"locus YHR129C, strain ARP1, stronger effect = lower value",0.991 (inactive)
same,normalized growth,"locus YHR142W, strain chs7, stronger effect = lower value",1.02 (inactive)
same,normalized growth,"locus YHR200W, strain rpn10, stronger effect = lower value",0.963 (inactive)
same,normalized growth,"locus YIL066C, strain RNR3, stronger effect = lower value",0.975 (inactive)
same,normalized growth,"locus YIL073C, strain SPO22, stronger effect = lower value",1.04 (inactive)
same,normalized growth,"locus YIL125W, strain kgd1, stronger effect = lower value",0.952 (inactive)
same,normalized growth,"locus YIR030C, strain dcg1, stronger effect = lower value",0.995 (inactive)
same,normalized growth,"locus YJL092W, strain hpr5, stronger effect = lower value",1.01 (inactive)
same,normalized growth,"locus YJL095W, strain BCK1 (second series), stronger effect = lower value",1.02 (inactive)
same,normalized growth,"locus YJL095W, strain BCK1, stronger effect = lower value",0.937 (inactive) and 0.468 (active)
same,normalized growth,"locus YJL115W, strain asf1, stronger effect = lower value",1.03 (inactive)
same,normalized growth,"locus YJL129C, strain trk1, stronger effect = lower value",1.04 (inactive)
same,normalized growth,"locus YJL134W, strain LCB3, stronger effect = lower value",1 (inactive)
same,normalized growth,"locus YJL154C, strain vps35, stronger effect = lower value",1.01 (inactive)
same,normalized growth,"locus YJL164C, strain tpk1, stronger effect = lower value",1.02 (inactive)
same,normalized growth,"locus YJL166W, strain qcr8, stronger effect = lower value",1.03 (inactive)
same,normalized growth,"locus YJL168C, strain set2, stronger effect = lower value",0.982 (inactive)
same,normalized growth,"locus YJL187C, strain SWE1 (second series), stronger effect = lower value",0.951 (inactive)
same,normalized growth,"locus YJR043C, strain POL32, stronger effect = lower value",0.979 (inactive)
same,normalized growth,"locus YJR066W, strain TOR1, stronger effect = lower value",0.767 (active)
